# Eya2 inh: Eya2 (human) phosphatase inhibition; O00167; recombinant Eya2, OMFP fluorescence dephosphorylation (OMFP is methylfluorescein phosphate); Potency, µM (series often up to 76.9 µM), for inactives: at the top dose activity, negative = inhibition, usual class: inhibitors; 0.006% of 330,000 active; also: potency is read from the fitted curve at half-maximal effect; % is scaled to controls: 0 for no effect and ±100 for the full control effect
# Target sequence (O00167 whole entry, looked up): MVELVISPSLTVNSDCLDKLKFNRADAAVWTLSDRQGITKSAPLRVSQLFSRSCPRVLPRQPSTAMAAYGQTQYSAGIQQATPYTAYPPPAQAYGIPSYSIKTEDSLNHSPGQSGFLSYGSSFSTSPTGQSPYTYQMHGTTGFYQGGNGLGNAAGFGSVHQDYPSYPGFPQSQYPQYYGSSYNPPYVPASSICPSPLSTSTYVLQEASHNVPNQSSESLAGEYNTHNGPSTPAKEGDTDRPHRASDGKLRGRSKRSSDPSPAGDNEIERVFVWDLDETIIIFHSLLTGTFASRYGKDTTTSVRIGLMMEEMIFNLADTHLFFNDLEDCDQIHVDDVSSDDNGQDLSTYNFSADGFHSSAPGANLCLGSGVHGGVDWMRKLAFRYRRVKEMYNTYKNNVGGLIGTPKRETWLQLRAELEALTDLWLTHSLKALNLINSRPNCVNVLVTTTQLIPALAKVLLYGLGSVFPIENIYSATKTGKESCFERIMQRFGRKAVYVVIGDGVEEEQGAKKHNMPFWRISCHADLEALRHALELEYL
#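 Eya2 protein (added as 0.2 uM solution) was preincubated with compound for 10 min at ambient temperature in 50 mM HEPES pH 7.5, 50 mM NaCl, 5 uM MgCl2, 0.05% BSA, 1 mM DTT. OMFP (added at 50 uM) then reacted 10 min; fluorescence read at 485/525 nm.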
# RGS4 inh: blocks human RGS4-accelerated GTP hydrolysis. Transcreener GDP fluorescence polarization, RGS4-accelerated GTP hydrolysis. P49798. Potency, µM (doses to about 114 µM), for the others: top-dose activity change, negative = inhibition, most hits filed as inhibitors. 0.039% of 390,000 active; also: potency is read from the fitted curve at half-maximal effect; % is scaled to controls: 0 for no effect and ±100 for the full control effect; nearly all actives have a fitted effect of over 75% in size
# Target sequence (P49798 whole entry, looked up): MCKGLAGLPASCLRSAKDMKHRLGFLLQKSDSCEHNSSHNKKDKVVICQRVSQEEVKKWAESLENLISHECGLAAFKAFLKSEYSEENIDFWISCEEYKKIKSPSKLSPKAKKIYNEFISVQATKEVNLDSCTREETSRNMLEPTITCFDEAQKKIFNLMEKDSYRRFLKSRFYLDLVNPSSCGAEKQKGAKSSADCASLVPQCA
#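 MLSMR compounds (23 nl, pin-transferred) preincubated 10 min at room temperature with a 500nM (2x) first reagent, then RGS4 at 900nM (2x) plus Transcreener GDP mix added; fluorescence polarization (620/688 nm) read before and after 90 min at 30 °C.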
# IDH1 R132H inh: inhibitors of human mutant IDH1 R132H | Potency, µM (top dose mostly 76.6 µM), for the others: top-dose activity change, negative = inhibition, actives largely listed as inhibitors | AID 602179 | 0.093% of 390,000 active | IDH1-R132H enzyme, NADPH consumption, diaphorase/resazurin fluorescence; also: potency is read from the fitted curve at half-maximal effect; % is scaled to controls: 0 for no effect and ±100 for the full control effect; nearly all actives have a fitted effect of over 65% in size
#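 IDH1-R132H (0.5 ug/mL) preincubated 30 min with compound, then NADPH (0.016 mM) and alpha-KG (2 mM) added; 80 min at RT, pH 7.5. Remaining NADPH coupled via diaphorase/resazurin to fluorescence (540/590 nm); concentration-response curves normalized to no-enzyme control.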
# TrxR1 substrate: substrates of rat thioredoxin reductase 1; purified TrxR1 substrate turnover, NADPH consumption readout; O89049; 0.01% of 390,000 active; Potency, µM (top dose mostly 114 µM), inactives show at the top dose activity change, negative = substrate turnover; AID 588456; also: potency is read from the fitted curve at half-maximal effect; % is scaled to controls: 0 for no effect and ±100 for the full control effect; nearly all actives have a fitted effect of over 50% in size
#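 Rat TrxR1, dispensed at 90 nM, was prereduced with 400 uM NADPH (final) for 5 min at ~22 deg C, then incubated with compound 15 min before 400 uM selenite. A first-read NADPH fluorescence drop versus no-compound background flagged substrates.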
# TrxR1 inh-1: rat TrxR1 inhibition; recombinant rTrxR1, NADPH fluorescence consumption, selenite substrate; Potency, µM (titrated, usually from 114 µM), inactives show at the top dose activity change, negative = inhibition, actives largely listed as inhibitors; 1% of 390,000 active; also: potency is read from the fitted curve at half-maximal effect; % is scaled to controls: 0 for no effect and ±100 for the full control effect; nearly all actives have a fitted effect of over 65% in size
#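 Rat TrxR1 (90 nM in the dispensed reagent) was pre-reduced with 400 uM NADPH for 5 min at room temperature, then incubated with compound for 15 min. After 400 uM selenite was added, NADPH fluorescence (Ex 340/Em 450 nm) was followed for 8 min.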
# TRb SRC2 Alpha: TRb-SRC2 (human) interaction inhibition. Potency, µM. 50% of 30 active. shares compounds with TrxR1 inh-1. AID 2444. AlphaScreen TRb LBD-SRC2 peptide binding, luminescence; calls by dose curve
# HepG2 tox: HepG2 cytotoxicity, 72 h ATP readout; shares compounds with TrxR1 inh-1; HepG2 viability, ATP luminescence (CellTiter-Glo), 72 h; Potency, µM; 50% of 40 active; calls by dose curve
# AR SRC2 FP: AR-SRC2 (human) interaction inhibition, selectivity; shares compounds with TrxR1 inh-1; AR-LBD Tx-SRC2-3 fluorescence polarization, 3 h; calls only; 25 tested, under 10 active; call rule not given here
# PPARg-DRIP2 inh: PPARg-DRIP2 (human) interaction inhibition, selectivity | Potency, µM | shares compounds with TrxR1 inh-1 | 25 tested, under 10 active | PPARg LBD / Texas Red DRIP-2 peptide, fluorescence polarization, 3 h; calls by dose curve
# VDR-SRC2 FP sel: VDR-SRC2 (human) interaction inhibition, selectivity; Potency, µM; VDR LBD/SRC2-3 peptide, fluorescence polarization, 3 h; 25 tested, under 10 active; shares compounds with TrxR1 inh-1; AID 2455; calls by dose curve
# TRb SRC2 FluoFP: disrupts human TRb binding to fluorescein-SRC2 peptide; 20 tested, under 10 active; TRb LBD / fluorescein-SRC2 peptide, fluorescence polarization; Potency, µM; shares compounds with TrxR1 inh-1; AID 2487; call rule not given here
# TrxR1 insulin: inhibits TrxR1-driven insulin reduction | shares compounds with TrxR1 inh-1 | TrxR1 Trx-coupled insulin reduction, NADPH absorbance 340 nm | Potency, µM | 20% of 55 active | AID 652037;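 active = compounds with a measured potency under 100 micromolar; inconclusive = filed, but no rule given; inactive = potency at or above that, or unmeasurable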
# TrxR1 inh-2: blocks rat TrxR1 reduction of DTNB; shares compounds with TrxR1 inh-1; purified TrxR1, DTNB reduction, A412; Potency, µM; 90% of 55 active; AID 652256;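 active = a half-inhibiting concentration could be measured and was below 100 µM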
# * = called active by the depositor; i = inactive; u = inconclusive; x = no result given; [ ] = remark or other dose. In the library only some 1.1% were active in any assay of this set; here they are far more common. Unless noted, calls follow the shape of the dose curve; as a rule, active = well fitted curve in the direction sought with a large enough effect; inconclusive = small, poorly fitted or top-dose-only effect, or another doubt; inactive = no such curve, though single readings can be large; an effect the other way counts as inactive or inconclusive.
SMILES,Eya2 inh,RGS4 inh,IDH1 R132H inh,TrxR1 substrate,TrxR1 inh-1,others
COC(=O)/C=C/c1cc(F)ccc1S(=O)(=O)NC(C)(C)C,x,4.6%,11.5%,-8.3%[57.1 µM],2.0%[57.1 µM],
O=C(/C=C/c1ccco1)N1CCc2ccccc21,5.3%,-53.1%,5.6%,-12.0%,56.2µM*,
CC(=O)NC1=CC(=O)c2nonc2C1=O,x,-36.9%,x,7.08µM*,u,
Cc1ccccc1NC(=O)COC(=O)c1ccc(S(C)(=O)=O)c([N+](=O)[O-])c1,-5.7%,-1.2%,-4.5%,1.6%,2.51µM*,TRb SRC2 Alpha=27.5µM*;HepG2 tox=u;AR SRC2 FP=i;PPARg-DRIP2 inh=i;VDR-SRC2 FP sel=i;TRb SRC2 FluoFP=i
COc1ccc(CN2CCNC(=O)C2CC(=O)N2CCCO2)c(OC)c1 (stereo unspecified),11.2%,18.1%,5.5%,2.2%,6.4%,
COC(=O)[C@H]1C[C@@]2(O)CN(S(=O)(=O)c3ccc(C)cc3)C[C@@]2(OC(=O)NCc2ccccc2F)C[C@H]1C(=O)OC,x,x,8.9%,x,x,
CCOC(=O)C1=C(C)N(c2ccc(C)cc2)C(=O)/C1=C\c1ccc(O)c(OC)c1,-13.4%,u,7.8%,4.3%,17.8µM*,
CC(=O)c1cccc(NC(=O)COC(=O)c2ccc(S(C)(=O)=O)c([N+](=O)[O-])c2)c1,3.0%,-4.4%,-10.9%,0.6%,1.58µM*,TRb SRC2 Alpha=86.8µM*;HepG2 tox=u;AR SRC2 FP=i;PPARg-DRIP2 inh=i;VDR-SRC2 FP sel=59.7µM*;TRb SRC2 FluoFP=u
CCCC1CCN(C(=O)COC(=O)c2ccc(S(C)(=O)=O)c([N+](=O)[O-])c2)CC1,x,x,x,x,x,HepG2 tox=6.6µM*
CCN(Cc1ccc(OC)c(F)c1)C(=O)C1CCCO1 (stereo unspecified),-10.8%,-6.6%,0.9%,7.6%,15.5%,
CS(=O)(=O)c1ccc(C(=O)OCC(=O)N2Cc3ccccc3C2)cc1[N+](=O)[O-],x,x,x,x,x,HepG2 tox=19.9µM*
O=C(COC(=O)[C@H](Cc1ccccc1)N1C(=O)c2ccccc2C1=O)Nc1ccc2c(c1)OCO2,-4.4%,-4.1%,6.8%,-6.8%[57.1 µM],15.9%[57.1 µM],
O=C(/C=C/c1ccco1)N(Cc1ccc(Cl)cc1)C1CCS(=O)(=O)C1 (stereo unspecified),16.6%,-43.7%,15.2%,4.9%,25.1µM*,
O=c1cc(CO)oc(C(Nc2ccccn2)c2ccsc2)c1O (stereo unspecified),8.6%,x,x,x,x,
Cc1cc(S(=O)(=O)NCC(c2ccco2)S(=O)(=O)c2cccs2)ccc1F (stereo unspecified),x,0.1%,-4.8%,-1.6%[57.1 µM],0.355µM*,
CC(C)C(Cl)=NOC(=O)Nc1ccc(S(N)(=O)=O)cc1,x,-47.6%,5.7%,2.7%[11.4 µM],0.794µM*,
CC1CN(C(=O)COC(=O)c2ccc(N)c([N+](=O)[O-])c2)CC(C)O1 (stereo unspecified),-3.8%,24.3%,2.3%,5.6%[57.1 µM],3.8%,
CC1CCCCN1C(=O)COC(=O)c1ccc(S(C)(=O)=O)c([N+](=O)[O-])c1 (stereo unspecified),x,10.5%,x,-0.6%,10µM*,TRb SRC2 Alpha=19.3µM*;HepG2 tox=21.6µM*;AR SRC2 FP=i;PPARg-DRIP2 inh=i;VDR-SRC2 FP sel=i;TRb SRC2 FluoFP=9.1µM*
O=c1ccc2cc(O)c(O)cc2o1,-0.2%,-11.0%,15.4%,332.1%,51.1%,
COc1ccc(N(CC(=O)N2CCN(c3ccccc3F)CC2)S(=O)(=O)c2c(C)n[nH]c2C)cc1,3.1%,15.8%,-15.5%,-5.3%,7.4%,
Cc1ccc(NC(=O)c2noc3c2CCC3)cc1C,-16.1%,-31.2%,10.9%,13.0%,50.1µM*,
COc1cc(/C=C/C(=O)N2C(=O)c3cccc(N)c3C2=O)cc(OC)c1OC,-2.4%,0.7%,6.2%,5.6%,-5.0%,
O=C(NCc1ccccc1Cl)c1ccc(-c2ccccc2)cc1,-6.2%,20.6%,1.4%,-13.6%,-11.0%,
Cn1c(=O)[nH]c(=O)c2c1nc(Br)n2C/C=N/NC(=O)c1ccccc1,1.6%,-8.7%,7.9%,1.5%[57.1 µM],15.7%[57.1 µM],
Cc1cccc(NC(=O)c2ccc(F)c(S(=O)(=O)NCc3ccco3)c2)c1,-2.4%,-30.4%,0.0%,-7.7%,79.4µM*,
SMILES,Eya2 inh,RGS4 inh,IDH1 R132H inh,TrxR1 substrate,TrxR1 inh-1,others
NS(=O)(=O)c1cc(C(=O)OCC(=O)Nc2ccc(Cl)cc2[N+](=O)[O-])ccc1Cl,5.4%,-35.3%,8.9%,-13.7%[57.1 µM],20.8%[57.1 µM],
CC(=O)Nc1ccc(C2=NNC(=Nc3cccc(S(=O)(=O)N(C)C)c3)SC2)cc1,-3.4%,u,41.4µM*,-4.2%,-0.1%,
CC(=O)Nc1cccc(C(=O)OCC(=O)NC(=O)C2CCCCC2)c1,x,31.5%,x,-1.9%,-1.3%,TRb SRC2 Alpha=i;HepG2 tox=i;TRb SRC2 FluoFP=i
COc1cccc(-n2nnnc2S(C)(=O)=O)c1,-3.7%,-46.1%,-2.4%,5.3%,3.16µM*,
CCCCN(CCCC)c1nc2ccccc2nc1C(C#N)C(=O)NCCCOC (stereo unspecified),7.9%,-16.5%,7.8%,3.5%,39.8µM*,
Cn1c(SCC(=O)N/N=C/C=C/c2ccco2)nc2ccccc21,-7.5%,u,2.1%,-12.8%,44.7µM*,
CS(=O)(=O)c1ccc(C(=O)NCC(=O)NC2C3CC4CC(C3)CC2C4)cc1[N+](=O)[O-] (stereo unspecified),x,x,x,x,x,TRb SRC2 Alpha=3.8µM*;HepG2 tox=21.9µM*;AR SRC2 FP=i;PPARg-DRIP2 inh=i;VDR-SRC2 FP sel=i
Cn1c(=O)[nH]c(=O)c2c1nc([N+](=O)[O-])n2Cc1ccccc1,3.2%,-13.8%,-3.3%,-3.5%,6.31µM*,
CCOc1cc(/C=C2\C(=O)N(Cc3ccco3)C(C)=C2C(=O)OC)ccc1O,6.1%,u,6.8%,-9.2%,22.4µM*,
